# Measurements reported in the supplement of paper PMC8728848.
# This is one part of a sample in which the strongest signals are shown more often than they occur.
# B1: Banana lectin (Musa acuminata) (protein)
# chain: MNGAIKVGAWGGNGGSAFDMGPAYRIISVKIFSGDVVDAVDVTFTYYGKTETRHFGGSGGTPHEIVLQEGEYLVGMKGEFGNYHGVVVVGKLGFSTNKKSYGPFGNTGGTPFSLPIAAGKISGFFGRGGDFIDAIGVYLEP
# Columns and labels:
# Assay in all cases: glycan array binding signal (z-score within array); higher = stronger binding
# Conditions in all cases: glycan notation: IUPAC condensed, linker removed
# [1] = target: Fuc(a1-2)Gal(b1-3)[Fuc(a1-4)]GlcNAc(b1-3)[Fuc(a1-3)[Gal(b1-4)]GlcNAc(b1-6)]Gal(b1-4)Glc
# Procedure, shortened: (§1)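 Arrays were curated from the Consortium for Functional Glycomics database, 3228 in total, and kept only where the protein sequence was available. Binding is expressed as a within-array Z-score. This score was averaged across arrays of the same protein sequence at different concentrations or buffers and across linkers, and negative values can be read as non-binding.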
# [2] = target: Fuc(a1-2)[Gal(a1-3)]Gal(b1-3)GalNAc(b1-3)Gal(a1-4)Gal(b1-4)Glc
# Procedure, shortened: as §1
# [3] = target: Fuc(a1-2)[Gal(a1-3)]Gal(b1-4)GlcNAc(b1-3)GalNAc
# Procedure, shortened: as §1
# [4] = target: Fuc(a1-2)[GalNAc(a1-3)]Gal(b1-3)GlcNAc(b1-3)GalNAc
# Procedure, shortened: as §1
# [5] = target: Fuc(a1-3)[Gal(b1-4)]GlcNAc
# Procedure, shortened: as §1
# [6] = target: Fuc(a1-3)[Gal3S(b1-4)]Glc
# Procedure, shortened: as §1
# Gal(a1-3)GalNAc = target: Gal(a1-3)GalNAc
# Procedure, shortened: as §1
# Gal(a1-4)GlcNAc = target: Gal(a1-4)GlcNAc
# Procedure, shortened: as §1
# [7] = target: Gal(b1-3)GlcNAc(b1-3)GalNAc
# Procedure, shortened: as §1
# [8] = target: Gal(b1-3)GlcNAc(b1-6)[Gal(b1-3)]GalNAc
# Procedure, shortened: as §1
# [9] = target: Gal(b1-3)[Fuc(a1-4)]GlcNAc(b1-2)Man
# Procedure, shortened: as §1
# [10] = target: Gal(b1-3)[Fuc(a1-4)]GlcNAc(b1-6)GalNAc
# Procedure, shortened: as §1
# [11] = target: Gal(b1-4)GlcNAc(a1-6)Gal(b1-4)GlcNAc
# Procedure, shortened: as §1
# [12] = target: Gal(b1-4)GlcNAc(b1-2)Man(a1-3)[Gal(b1-4)GlcNAc(b1-2)Man(a1-6)]Man(b1-4)GlcNAc(b1-4)GlcNAc
# Procedure, shortened: as §1
# [13] = target: Gal(b1-4)GlcNAc(b1-2)[Gal(b1-4)GlcNAc(b1-4)]Man(a1-3)[GlcNAc(b1-4)][Gal(b1-4)GlcNAc(b1-2)[Gal(b1-4)GlcNAc(b1-6)]Man(a1-6)]Man(b1-4)GlcNAc(b1-4)GlcNAc
# Procedure, shortened: as §1
# [14] = target: Gal(b1-4)GlcNAc(b1-6)[Gal(b1-3)]GalNAc
# Procedure, shortened: as §1
# [15] = target: Gal3S(b1-4)[Fuc(a1-3)]GlcNAc
# Procedure, shortened: as §1
# Gal4S(b1-4)GlcNAc = target: Gal4S(b1-4)GlcNAc
# Procedure, shortened: as §1
# Gal6S(b1-3)GlcNAc6S = target: Gal6S(b1-3)GlcNAc6S
# Procedure, shortened: as §1
# [16] = target: GlcNAc(a1-4)Gal(b1-4)GalNAc
# Procedure, shortened: as §1
# [17] = target: GlcNAc(b1-3)Gal(b1-4)GlcNAc(b1-3)Gal(b1-4)GlcNAc(b1-3)Gal(b1-4)GlcNAc(b1-2)Man(a1-3)[GlcNAc(b1-3)Gal(b1-4)GlcNAc(b1-3)Gal(b1-4)GlcNAc(b1-3)Gal(b1-4)GlcNAc(b1-2)Man(a1-6)]Man(b1-4)GlcNAc(b1-4)GlcNAc
# Procedure, shortened: as §1
# [18] = target: GlcNAc(b1-3)Gal(b1-4)GlcNAc(b1-3)Gal(b1-4)GlcNAc(b1-3)Gal(b1-4)GlcNAc(b1-3)Gal(b1-4)GlcNAc(b1-2)[GlcNAc(b1-3)Gal(b1-4)GlcNAc(b1-3)Gal(b1-4)GlcNAc(b1-3)Gal(b1-4)GlcNAc(b1-3)Gal(b1-4)GlcNAc(b1-6)]Man(a1-6)[GlcNAc(b1-3)Gal(b1-4)GlcNAc(b1-3)Gal(b1-4)GlcNAc(b1-3)Gal(b1-4)GlcNAc(b1-3)Gal(b1-4)GlcNAc(b1-2)Man(a1-3)]Man(b1-4)GlcNAc(b1-4)[Fuc(a1-6)]GlcNAc
# Procedure, shortened: as §1
# [19] = target: Man(a1-2)Man(a1-2)Man(a1-3)Man
# Procedure, shortened: as §1
# [20] = target: Man(a1-2)Man(a1-2)Man(a1-6)[Man(a1-3)]Man
# Procedure, shortened: as §1
# Man(a1-2)Man(a1-3)Man = target: Man(a1-2)Man(a1-3)Man
# Procedure, shortened: as §1
# [21] = target: Man(a1-2)Man(a1-3)[Man(a1-2)Man(a1-6)]Man(a1-6)[Man(a1-2)Man(a1-2)Man(a1-3)]Man
# Procedure, shortened: as §1
# [22] = target: Man(a1-2)Man(a1-3)[Man(a1-2)Man(a1-6)]Man(a1-6)[Man(a1-2)Man(a1-2)Man(a1-3)]Man(b1-4)GlcNAc(b1-4)GlcNAc
# Procedure, shortened: as §1
# [23] = target: Man(a1-2)Man(a1-3)[Man(a1-6)]Man(a1-6)[Man(a1-2)Man(a1-3)]Man(b1-4)GlcNAc(b1-4)GlcNAc
# Procedure, shortened: as §1
# [24] = target: Man(a1-2)Man(a1-6)[Man(a1-3)]Man(a1-6)[Man(a1-2)Man(a1-2)Man(a1-3)]Man
# Procedure, shortened: as §1
# [25] = target: Man(a1-2)Man(a1-6)[Man(a1-3)]Man(a1-6)[Man(a1-2)Man(a1-2)Man(a1-3)]Man(b1-4)GlcNAc(b1-4)GlcNAc
# Procedure, shortened: as §1
# [26] = target: Man(a1-3)[Man(a1-6)]Man(a1-6)[Man(a1-2)Man(a1-3)]Man(b1-4)GlcNAc(b1-4)GlcNAc
# Procedure, shortened: as §1
# [27] = target: Man(a1-3)[Man(a1-6)]Man(a1-6)[Man(a1-3)]Man(b1-4)GlcNAc(b1-4)GlcNAc
# Procedure, shortened: as §1
# [28] = target: Man(a1-3)[Man(a1-6)]Man(b1-4)GlcNAc(b1-4)GlcNAc
# Procedure, shortened: as §1
# Man(a1-6)Man = target: Man(a1-6)Man
# Procedure, shortened: as §1
# [29] = target: Neu5Ac(a2-3)Gal(b1-4)GlcNAc(b1-2)Man(a1-3)[GlcNAc(b1-4)][Neu5Ac(a2-3)Gal(b1-4)GlcNAc(b1-2)Man(a1-6)]Man(b1-4)GlcNAc(b1-4)GlcNAc
# Procedure, shortened: as §1
# [30] = target: Neu5Ac(a2-3)Gal(b1-4)GlcNAc(b1-3)Gal(b1-4)[Fuc(a1-3)]GlcNAc
# Procedure, shortened: as §1
# [31] = target: Neu5Ac(a2-3)Gal(b1-4)GlcNAc(b1-6)[Neu5Ac(a2-3)Gal(b1-3)]GalNAc
# Procedure, shortened: as §1
# [32] = target: Neu5Ac(a2-3)[GalNAc(b1-4)]Gal(b1-4)Glc
# Procedure, shortened: as §1
# [33] = target: Neu5Ac(a2-6)Gal(b1-4)GlcNAc(b1-2)Man(a1-3)[Gal(b1-4)GlcNAc(b1-2)Man(a1-6)]Man(b1-4)GlcNAc(b1-4)GlcNAc
# Procedure, shortened: as §1
# [34] = target: Neu5Ac(a2-6)Gal(b1-4)GlcNAc(b1-2)Man(a1-3)[GlcNAc(b1-2)Man(a1-6)]Man(b1-4)GlcNAc(b1-4)GlcNAc
# Procedure, shortened: as §1
# [35] = target: Neu5Ac(a2-6)Gal(b1-4)GlcNAc(b1-3)Gal(b1-3)GlcNAc
# Procedure, shortened: as §1
# Neu5Ac(a2-6)GalNAc = target: Neu5Ac(a2-6)GalNAc
# Procedure, shortened: as §1
# [36] = target: Neu5Ac(a2-6)GlcNAc(b1-4)GlcNAc(b1-4)GlcNAc
# Procedure, shortened: as §1
binder,measurement,setting,value
B1,glycan array binding signal (z-score),[1],-0.195
same,glycan array binding signal (z-score),[2],-0.195
same,glycan array binding signal (z-score),[3],-0.195
same,glycan array binding signal (z-score),[4],-0.188
same,glycan array binding signal (z-score),[5],-0.193
same,glycan array binding signal (z-score),[6],-0.192
same,glycan array binding signal (z-score),Gal(a1-3)GalNAc,-0.194
same,glycan array binding signal (z-score),Gal(a1-4)GlcNAc,-0.194
same,glycan array binding signal (z-score),[7],-0.195
same,glycan array binding signal (z-score),[8],-0.173
same,glycan array binding signal (z-score),[9],-0.19
same,glycan array binding signal (z-score),[10],-0.19
same,glycan array binding signal (z-score),[11],-0.196
same,glycan array binding signal (z-score),[12],-0.161
same,glycan array binding signal (z-score),[13],-0.197
same,glycan array binding signal (z-score),[14],-0.193
same,glycan array binding signal (z-score),[15],-0.19
same,glycan array binding signal (z-score),Gal4S(b1-4)GlcNAc,-0.195
same,glycan array binding signal (z-score),Gal6S(b1-3)GlcNAc6S,-0.195
same,glycan array binding signal (z-score),[16],-0.174
same,glycan array binding signal (z-score),[17],-0.179
same,glycan array binding signal (z-score),[18],-0.139
same,glycan array binding signal (z-score),[19],3.39
same,glycan array binding signal (z-score),[20],8.43
same,glycan array binding signal (z-score),Man(a1-2)Man(a1-3)Man,5.44
same,glycan array binding signal (z-score),[21],7.92
same,glycan array binding signal (z-score),[22],3.85
same,glycan array binding signal (z-score),[23],6.18
same,glycan array binding signal (z-score),[24],6.72
same,glycan array binding signal (z-score),[25],7.63
same,glycan array binding signal (z-score),[26],5.95
same,glycan array binding signal (z-score),[27],3.55
same,glycan array binding signal (z-score),[28],7.64
same,glycan array binding signal (z-score),Man(a1-6)Man,-0.076
same,glycan array binding signal (z-score),[29],-0.191
same,glycan array binding signal (z-score),[30],-0.195
same,glycan array binding signal (z-score),[31],-0.194
same,glycan array binding signal (z-score),[32],-0.193
same,glycan array binding signal (z-score),[33],-0.142
same,glycan array binding signal (z-score),[34],-0.102
same,glycan array binding signal (z-score),[35],-0.194
same,glycan array binding signal (z-score),Neu5Ac(a2-6)GalNAc,-0.192
same,glycan array binding signal (z-score),[36],-0.194
